An excerpt weighted towards active compounds, which were near 1.5% of everything screened.
BH1578 lux ind = quorum light induction in luxS cqsA deficient V. cholerae; V. cholerae BH1578 lux reporter, luminescence, 6 h; activation, % at 18.7 µM; hit rate 0.16% among 350,000; in the data active = activation mostly above about 9.7%, no sharp cut-off
CCHF vOTU inh = blocks the CCHF virus ovarian tumor domain protease | AID 651958 | hit rate 0.55% among 370,000 | inhibition, % at 11.5 µM | CCHFV vOTU protease, Pep-AMC fluorescence; in the data active = inhibition above about 30%; also: 0% = vehicle wells with enzyme and 100% = no enzyme wells
SSB-PriA inh = K. pneumoniae PriA-SSBct interaction inhibition; AlphaScreen SSBct-PriA binding, biotinylated peptide; inhibition, % at 33 µM; hit rate 0.6% among 430,000; AID 1272365; in the data active = inhibition mostly above about 37%, no sharp cut-off; inactive = mostly below about 20%;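 also: plate controls were negative control peptide for no effect and reference peptide for full effect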
VHR inh abs = DUSP3 (human) phosphatase inhibition | P51452 | recombinant VHR phosphatase, pNPP absorbance | inhibition, % at 13.3 µM | hit rate 0.52% among 290,000 | AID 1654; in the data active = inhibition above about 50%
Target sequence (P51452 whole entry, looked up): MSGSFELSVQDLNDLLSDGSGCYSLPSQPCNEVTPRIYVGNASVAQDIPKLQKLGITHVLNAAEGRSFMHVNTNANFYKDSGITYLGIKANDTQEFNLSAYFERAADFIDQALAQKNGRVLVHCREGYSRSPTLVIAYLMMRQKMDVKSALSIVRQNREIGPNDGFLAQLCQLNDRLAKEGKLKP
TcdB inh = blocks C. difficile toxin B glycohydrolase activity; TcdB glycohydrolase enzymatic assay, plate reader; inhibition, % at 9.99 µM; hit rate 0.24% among 350,000; AID 652162; in the data active = inhibition above about 10%
PrPC TRFRET = inhibitors of human cell surface prion protein PrPC; inhibition, % at 13.8 µM; TR-FRET read-out; hit rate 0.43% among 370,000; AID 720596; in the data active = inhibition above about 24%; also: 0% = median of the test wells and 100% = reference compound wells
An asterisk follows results filed as active; i = inactive; . = no result given; ! = not active in a repeat.

SMILES | BH1578 lux ind | CCHF vOTU inh | SSB-PriA inh | VHR inh abs | TcdB inh | PrPC TRFRET
Cc1nn(C(C)C(=O)NC2C(=O)N3C(C(=O)O)=C(CSc4nnnn4C)CSC23)cc1Cl (stereo not drawn) | 25* | -5 | -11 | 7 | 2 | 9
CN1CCCc2cc(CCNS(=O)(=O)c3cccs3)ccc21 | . | . | 71* | . | . | .
Nc1ncnc(Cl)c1N | . | . | 10 | . | . | .
Cn1c(C(=O)N2CCC(C(=O)N3CCOCC3)CC2)cc2sccc21 | -1 | -12 | -8 | 53* | 1 | 4
COc1ccc(C(=O)N2CCN(c3nccn3-c3ccc(C)cc3)CC2)c(OC)c1 | . | . | 38* | . | . | .
c1ccc(CNCCN2CCNCC2)nc1 | 1 | -4 | 38* | 24 | . | -1
COc1cc(/C=C2\SC(N)=NC2=O)ccc1OCC(=O)Nc1ccc(Cl)cc1 | . | . | -21 | . | . | .
CC(C)(C)C(=O)NCc1nccc(N2CCCC2)n1 | . | . | -16 | . | . | .
CSc1ncccc1C(=O)N1CCN(S(=O)(=O)c2ccc(C)cc2)CC1 | i | -10 | -9 | 26 | 8 | 8
Oc1ccc(C=NNC(=S)Nc2cccnc2)cc1O | . | . | 20 | . | . | .
Cc1cccc(NC(=O)CSc2cccc3cccnc23)c1 | i | -22 | 49* | 12 | 0 | 11
CN(Cc1ccccc1)S(=O)(=O)c1ccc(C(=O)Nc2nc3c(s2)C(=O)CC(C)(C)C3)cc1 | . | . | -8 | . | . | .
Clc1cc(-c2ccccn2)nc(-c2ccccn2)c1 | . | . | 64* | . | . | .
COc1cc(C=NN2C(=O)C3C4C=CC(CC4)C3C2=O)ccc1O (stereo not drawn) | . | . | -2 | . | . | .
O=C(c1ccc(F)cc1Cl)N1CCC(Cn2cccn2)CC1 | . | . | 37* | . | . | .
O=C(NCc1ccc(Cl)cc1)C1CCN(S(=O)(=O)c2ccc(N3CCCC3=O)cc2)CC1 | -2 | 3 | -11 | -6 | 1 | 2
Cc1ccc(NC(=O)C(NC2CCCc3ccccc32)c2ccccc2)c([N+](=O)[O-])c1 (stereo not drawn) | i | 14 | 46* | 4 | . | -3
O=C(Nc1cccc(Cl)c1)N1CCC(Oc2ncccc2Br)CC1 | . | . | -18 | . | . | .
Cc1ccccc1OCCNc1cc(N2CCN(CCO)CC2)ccc1[N+](=O)[O-] | 0 | 5 | 42* | -4 | . | -30
O=C(Nc1ccc(F)cc1F)NC1CCN(Cc2noc(-c3ccccc3)n2)C1 (stereo not drawn) | . | . | -12 | . | . | .
O=S(=O)(c1cccc(C(F)(F)F)c1)N1CC(c2nc(-c3cccs3)no2)C1 | . | . | -8 | . | . | .
COc1ccc(Cc2nnc(NC(=O)C3CC(=O)N(c4ccccc4)C3)s2)cc1OC (stereo not drawn) | 0 | 15 | -3 | 58* | 1 | 6
Cc1ccc(C)c(N2C(=O)N(Cc3c(F)cccc3Cl)C3CS(=O)(=O)CC32)c1 (stereo not drawn) | . | . | -35 | . | . | .
CCOC(=O)C1CCN(S(=O)(=O)c2cn(C)c(=O)n(C)c2=O)CC1 | 0 | -2 | 0 | 37 | 3 | 2
O=C(O)c1ccnc(C(=O)O)c1 | i | -10 | 57* | 15 | . | -5
SMILES | BH1578 lux ind | CCHF vOTU inh | SSB-PriA inh | VHR inh abs | TcdB inh | PrPC TRFRET
CCCCC(=O)Nc1ncc(Cc2ccc(Cl)c(Cl)c2)s1 | . | . | -8 | . | . | .
O=C(Nc1c[nH]c(=O)[nH]c1=O)[C@H]1CCCN(c2cc(-n3ccc4ccccc43)ncn2)C1 | . | . | 4 | . | . | .
O=C(c1cccc(F)c1)N1CCN(c2cc(N3CCCCC3)c(F)cc2[N+](=O)[O-])CC1 | -1 | 4 | 42* | -4 | 0 | -6
O=C(NCc1cccc(Cl)c1)C1Cc2c(-c3cccc(F)c3)ccnc2O1 (stereo not drawn) | 0 | 15 | . | . | 2 | 4
COc1ccc(NC2=C(NC(C)=O)C(=O)c3ccccc3C2=O)cc1 | i | 4 | 8 | -8 | 0 | -67
CN1C(=O)N(CC(=O)Nc2nc(-c3ccccn3)cs2)C(=O)C12CCCCC2 | . | . | 101* | . | . | .
Cc1ccsc1C(O)CNC(=O)c1cc(-c2ccc(F)cc2)nn1C (stereo not drawn) | . | . | -19 | . | . | .
O=C(Cn1ccc2ccccc2c1=O)NCCC(=O)N1CCN(c2ccccc2)CC1 | 0 | -9 | -5 | 53* | -2 | 4
Cc1ccc2c(c1)/C(=C/c1ccccc1C)C(=O)N2 | -1 | 12 | -3 | 10 | 12* | 1
CS(=O)(=O)c1ccccc1-c1nnc(NC(=O)c2ccc(S(=O)(=O)N3CCOCC3)cc2)o1 | . | . | -12 | . | . | .
COCCCN1C(=O)c2[nH]nc(-c3cc(C)cc(C)c3O)c2C1c1ccc(O)c(OC)c1 (stereo not drawn) | 0 | -4 | 3 | 4 | . | 0
CC(=O)Nc1ccc(NC(=O)c2nc(S(=O)(=O)Cc3cccc(C)c3)ncc2Cl)cc1 | 3 | 9 | -15 | -12 | 1 | 71*
CC(=O)Nc1ccc(Oc2nc(-c3ccccn3)nc3ccccc23)cc1 | 0 | -6 | -1 | -19 | 28* | -10
CSc1ccc(CC(=O)OC2CN(c3nc4ccccc4s3)C2)cc1 | . | . | -5 | . | . | .
COCCN1CCCc2ccc(NS(=O)(=O)c3cc(Cl)ccc3C)cc21 | . | . | 57* | . | . | .
O=c1c(OC2OC(CO)C(O)C(O)C2O)c(-c2ccc(O)c(O)c2)oc2cc(O)cc(O)c12 (stereo not drawn) | -5 | 13 | 13 | -3 | 14* | -5
COc1ccc2sc(N(CCCN(C)C)C(=O)c3ccc(S(=O)(=O)N(C)Cc4ccccc4)cc3)nc2c1 | -11 | 7 | 34 | . | -3 | -20
CC(=O)Nc1nc(CC(=O)N2CCN(S(C)(=O)=O)CC2)cs1 | . | . | -11 | . | . | .
COc1cccc(CNc2ccc3[nH]c(=O)[nH]c3c2)c1OCc1ccccc1Cl | i | 1 | 79* | 8 | 1 | 0
CS(=O)(=O)c1ccc(CC(=O)N(Cc2ccccc2)c2nc3c(F)cc(F)cc3s2)cc1 | . | . | -3 | . | . | .
CCN1CCN(c2oc(COc3ccc(C)cc3)nc2C#N)CC1 | . | . | 51 | . | . | .
CN(C)CCCN(C(=O)c1ccc([N+](=O)[O-])o1)c1nc2cc3c(cc2s1)OCO3 | i | 51* | 10 | 14 | 0 | -40
COc1ccccc1NS(=O)(=O)c1ccc(NN=C2CCCCC2)c([N+](=O)[O-])c1 | 0 | 25 | 62* | -2 | . | -5
C#CCn1c(=NC(=O)c2cc3ccccc3oc2=O)sc2cc(Br)ccc21 | . | . | -11 | . | . | .
Cc1c(N2C(=O)SC(CC(=O)O)C2=O)c(=O)n(-c2ccccc2)n1C (stereo not drawn) | 36* | 8 | -4 | 0 | . | 1
SMILES | BH1578 lux ind | CCHF vOTU inh | SSB-PriA inh | VHR inh abs | TcdB inh | PrPC TRFRET
COc1cccc2c(=O)n(CC(=O)Nc3cccc(F)c3)ccc12 | 0 | 12 | -14 | 19 | 1 | -5
CCCN1CCCc2cc(CCNS(=O)(=O)Cc3ccccc3Cl)ccc21 | . | . | 72* | . | . | .
O=C(NCc1cc(-c2ccc(Cl)cc2)on1)c1ccncc1 | . | . | 26 | . | . | .
O=C(N/N=C/c1cccc([N+](=O)[O-])c1)c1ccc(Br)cc1 | 0 | -1 | i | 57* | 11* | -4
CCN(CC)c1ccc(Nc2nc(-c3cccnc3)cs2)cc1 | 2 | 3 | 41* | 57* | 2 | 0
CN(CCCN1CCOCC1)C(=O)c1cc(COc2cccc(C(F)(F)F)c2)on1 | 0 | 1 | -16 | 2 | 1 | 2
